# Results reported in publication PMC7862700, “An all-to-all approach to the identification of sequence-specific readers for epigenetic DNA modifications on cytosine”.
# Experiments:
# Assay in all cases: DAPPL (digital affinity profiling via proximity ligation, sequencing); 10 mM Tris-HCl pH 7.5, 50 mM NaCl, 1 mM DTT, 4% glycerol, room temperature, 30 min; GST-TFs on glutathione beads, 16-mer random dsDNA library, 0.1% formaldehyde crosslink after washing; high values mean tight binding
# Settings in all cases: protein: recombinant; tags: N-terminal GST; dsDNA, one strand shown
# [1] = target: ETV1 (Homo sapiens, UniProt P50549 1-477)
# ETV1, sequence (P50549 whole entry, the tested form may be a part): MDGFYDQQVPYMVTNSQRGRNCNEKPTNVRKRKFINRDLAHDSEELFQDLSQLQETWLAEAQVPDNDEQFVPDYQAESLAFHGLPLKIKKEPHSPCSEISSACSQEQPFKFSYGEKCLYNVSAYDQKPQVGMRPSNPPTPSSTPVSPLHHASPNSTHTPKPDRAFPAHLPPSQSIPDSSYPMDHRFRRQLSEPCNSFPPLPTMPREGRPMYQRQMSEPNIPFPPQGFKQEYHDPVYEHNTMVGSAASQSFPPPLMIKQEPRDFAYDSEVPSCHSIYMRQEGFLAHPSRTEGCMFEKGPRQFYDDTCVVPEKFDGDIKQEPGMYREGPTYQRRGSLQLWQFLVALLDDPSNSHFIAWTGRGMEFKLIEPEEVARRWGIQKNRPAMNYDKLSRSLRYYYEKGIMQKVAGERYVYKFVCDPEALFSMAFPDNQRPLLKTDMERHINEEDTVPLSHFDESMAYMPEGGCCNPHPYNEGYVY
# In short: (§1)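 A tag-only sample was pooled with DNA-barcoded human transcription factors that had been expressed in yeast as GST fusions and captured on glutathione beads. The pools were incubated for 30 min at room temperature with 200 nmole of a random double-stranded 16-mer DNA library in Tris/NaCl/DTT/glycerol buffer, then washed, crosslinked with 0.1% formaldehyde, proximity-ligated (BsaI/T4 ligase, 1 h, 37 °C), PCR-amplified and sequenced on an Illumina NextSeq500. Binding signal is each hexamer's read frequency for a factor divided by its frequency for the tag-only sample.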
# [2] = target: T1, ERF (Homo sapiens, UniProt P50548 1-548)
# T1 sequence: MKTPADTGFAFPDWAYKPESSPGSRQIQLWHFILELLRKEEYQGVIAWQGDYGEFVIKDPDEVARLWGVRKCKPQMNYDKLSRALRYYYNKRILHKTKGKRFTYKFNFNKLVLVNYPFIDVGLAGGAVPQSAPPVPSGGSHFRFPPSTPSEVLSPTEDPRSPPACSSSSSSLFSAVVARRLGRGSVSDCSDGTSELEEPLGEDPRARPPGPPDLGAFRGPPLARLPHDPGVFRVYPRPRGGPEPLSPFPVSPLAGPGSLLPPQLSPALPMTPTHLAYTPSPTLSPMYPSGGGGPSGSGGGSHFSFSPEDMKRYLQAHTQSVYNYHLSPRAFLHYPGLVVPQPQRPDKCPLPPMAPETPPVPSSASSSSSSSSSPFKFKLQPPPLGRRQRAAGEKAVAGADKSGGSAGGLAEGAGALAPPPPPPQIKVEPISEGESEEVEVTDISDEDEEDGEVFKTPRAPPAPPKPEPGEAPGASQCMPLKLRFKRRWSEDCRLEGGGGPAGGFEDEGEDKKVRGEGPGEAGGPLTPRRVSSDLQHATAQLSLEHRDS
# In short: as §1
# [3] = target: T2, ETV3L (Homo sapiens, UniProt Q6ZN32 1-361)
# T2 sequence: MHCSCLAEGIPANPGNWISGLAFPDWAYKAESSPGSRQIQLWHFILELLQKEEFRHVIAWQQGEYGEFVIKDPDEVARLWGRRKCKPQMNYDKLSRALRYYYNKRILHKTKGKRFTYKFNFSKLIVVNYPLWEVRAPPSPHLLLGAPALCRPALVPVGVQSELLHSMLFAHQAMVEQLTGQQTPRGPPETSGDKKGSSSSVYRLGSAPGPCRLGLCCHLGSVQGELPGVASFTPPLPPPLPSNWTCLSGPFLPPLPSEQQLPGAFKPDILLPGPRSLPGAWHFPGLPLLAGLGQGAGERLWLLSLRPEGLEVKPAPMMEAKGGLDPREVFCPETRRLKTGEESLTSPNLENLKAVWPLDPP
# In short: as §1
# [4] = target: T3, ETS2 (Homo sapiens, UniProt P15036 1-469)
# T3 sequence: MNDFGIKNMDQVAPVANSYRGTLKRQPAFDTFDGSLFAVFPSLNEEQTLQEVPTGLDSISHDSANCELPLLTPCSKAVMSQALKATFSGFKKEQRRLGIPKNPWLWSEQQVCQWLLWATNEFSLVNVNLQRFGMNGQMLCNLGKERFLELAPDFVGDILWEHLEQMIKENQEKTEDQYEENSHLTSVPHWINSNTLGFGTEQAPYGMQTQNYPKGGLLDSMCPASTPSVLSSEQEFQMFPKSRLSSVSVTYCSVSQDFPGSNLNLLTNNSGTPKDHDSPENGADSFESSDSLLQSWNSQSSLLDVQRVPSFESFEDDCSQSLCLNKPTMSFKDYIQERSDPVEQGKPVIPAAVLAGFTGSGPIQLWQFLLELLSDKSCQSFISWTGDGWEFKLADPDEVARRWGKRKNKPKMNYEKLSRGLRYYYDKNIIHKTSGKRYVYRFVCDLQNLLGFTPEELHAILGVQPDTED
# In short: as §1
# [5] = target: T4, SPDEF (Homo sapiens, UniProt O95238 1-335)
# T4 sequence: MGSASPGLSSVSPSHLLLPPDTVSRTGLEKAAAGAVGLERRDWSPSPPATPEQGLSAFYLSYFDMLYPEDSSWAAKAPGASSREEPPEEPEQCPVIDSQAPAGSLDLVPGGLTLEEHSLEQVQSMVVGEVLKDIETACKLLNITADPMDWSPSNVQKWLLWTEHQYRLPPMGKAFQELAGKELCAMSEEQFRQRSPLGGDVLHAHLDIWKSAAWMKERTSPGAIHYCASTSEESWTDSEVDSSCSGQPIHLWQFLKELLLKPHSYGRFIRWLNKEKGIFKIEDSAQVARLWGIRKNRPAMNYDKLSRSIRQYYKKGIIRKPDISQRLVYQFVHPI
# In short: as §1
# [6] = target: T5, ETV7 (Homo sapiens, UniProt Q9Y603 1-341)
# T5 sequence: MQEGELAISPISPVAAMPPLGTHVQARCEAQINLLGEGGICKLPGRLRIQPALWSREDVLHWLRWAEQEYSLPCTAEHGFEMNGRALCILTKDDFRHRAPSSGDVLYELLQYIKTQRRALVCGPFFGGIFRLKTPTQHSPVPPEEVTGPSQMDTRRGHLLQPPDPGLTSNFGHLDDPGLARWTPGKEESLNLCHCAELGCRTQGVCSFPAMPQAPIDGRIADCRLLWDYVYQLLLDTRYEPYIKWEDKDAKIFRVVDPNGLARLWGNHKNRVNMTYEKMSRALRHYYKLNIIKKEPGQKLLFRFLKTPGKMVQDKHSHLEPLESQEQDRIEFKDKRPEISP
# In short: as §1
# [7] = target: T6, ELF5 (Homo sapiens, UniProt Q9UKW6-2 1-255)
# T6 sequence: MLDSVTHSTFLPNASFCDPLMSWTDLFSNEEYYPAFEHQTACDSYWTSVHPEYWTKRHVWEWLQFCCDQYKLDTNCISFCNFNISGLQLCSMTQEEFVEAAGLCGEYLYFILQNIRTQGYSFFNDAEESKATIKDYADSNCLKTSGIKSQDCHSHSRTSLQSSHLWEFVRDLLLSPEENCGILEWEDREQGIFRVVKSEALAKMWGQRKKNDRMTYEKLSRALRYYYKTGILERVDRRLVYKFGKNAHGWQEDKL
# In short: as §1
# [8] = target: T7, ETV3 (Homo sapiens, UniProt P41162-2 1-143)
# T7 sequence: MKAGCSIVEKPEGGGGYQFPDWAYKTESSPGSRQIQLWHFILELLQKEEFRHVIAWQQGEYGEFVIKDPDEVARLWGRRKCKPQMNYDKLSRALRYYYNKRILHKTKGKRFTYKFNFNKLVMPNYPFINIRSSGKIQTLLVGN
# In short: as §1
# [9] = target: ETV6 (Homo sapiens, UniProt P41212 1-452)
# ETV6, sequence (P41212 whole entry): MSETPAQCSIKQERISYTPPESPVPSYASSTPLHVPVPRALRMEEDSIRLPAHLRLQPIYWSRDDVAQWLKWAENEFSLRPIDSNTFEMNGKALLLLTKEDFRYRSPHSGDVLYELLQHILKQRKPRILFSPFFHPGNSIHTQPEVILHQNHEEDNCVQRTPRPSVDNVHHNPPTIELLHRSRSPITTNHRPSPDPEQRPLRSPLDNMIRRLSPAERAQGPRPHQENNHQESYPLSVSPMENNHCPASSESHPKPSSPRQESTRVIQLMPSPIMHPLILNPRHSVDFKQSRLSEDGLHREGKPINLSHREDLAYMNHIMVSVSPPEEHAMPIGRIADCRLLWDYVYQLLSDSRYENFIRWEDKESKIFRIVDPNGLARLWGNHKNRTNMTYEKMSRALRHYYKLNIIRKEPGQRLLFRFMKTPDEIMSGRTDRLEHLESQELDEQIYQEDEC
# In short: as §1
sequence,measurement,setting,value
TTTCAA,binding signal,[1],"1.33 fold enrichment (6-mer frequency, TF over GST control)"
same,binding signal,[2],"1.22 fold enrichment (6-mer frequency, TF over GST control)"
same,binding signal,[3],"1.28 fold enrichment (6-mer frequency, TF over GST control)"
same,binding signal,[4],"1.24 fold enrichment (6-mer frequency, TF over GST control)"
same,binding signal,[5],"1.16 fold enrichment (6-mer frequency, TF over GST control)"
same,binding signal,[6],"1.3 fold enrichment (6-mer frequency, TF over GST control)"
same,binding signal,[7],"1.26 fold enrichment (6-mer frequency, TF over GST control)"
same,binding signal,[8],"1.31 fold enrichment (6-mer frequency, TF over GST control)"
same,binding signal,[9],"1.21 fold enrichment (6-mer frequency, TF over GST control)"
